This is a sample that favours compounds with a hit; in the whole collection about 3.2% have one here.
ClpP mod – qHTS Assay for Activators of ClpP; ATP-dependent Clp protease proteolytic subunit (Bacillus subtilis (strain 168)), P80244; purified B. subtilis ClpP, FRET peptide cleavage, 20 min; Potency, µM (doses to about 57.5 µM), for the others: top-dose activity change, negative = active; 340,000 tested, 1.9% active; AID 651965, 2013; active = well fitted falling curve with a large enough effect; inconclusive = small, poorly fitted or top-dose-only effect; inactive = no such curve, though single readings can be large or run the other way; note: the source files actives as falling curves though it sought activators and does not explain the sign; nearly all actives have a fitted effect of over 65% in size
Target sequence (P80244 whole entry, looked up): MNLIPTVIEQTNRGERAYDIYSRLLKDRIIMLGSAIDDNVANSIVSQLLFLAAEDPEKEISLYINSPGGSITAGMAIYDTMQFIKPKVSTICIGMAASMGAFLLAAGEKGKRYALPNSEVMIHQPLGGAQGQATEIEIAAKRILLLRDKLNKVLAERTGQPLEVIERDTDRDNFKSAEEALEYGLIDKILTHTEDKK
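FRET quenching reversal measured ClpP activation: 10 microg/mL B. subtilis ClpP at pH 8 with the FRET-FV decapeptide, read at 430 nm after 320 nm excitation. The 20-min minus 0-min signal was scaled between DMSO/no-enzyme wells and ADEP (5.8 microM final).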
GLP1R ag – qHTS of GLP-1 Receptor Agonists | 380,000 tested, 0.007% active | HEK293 GLP-1R CRE-luciferase, luminescence, 4-6 h; cells express a hypersensitive GLP-1R form | Potency, µM (series often up to 45.6 µM), inactives show at the top dose activation, most hits filed as activators | AID 624172, 2012 | Glucagon-like peptide 1 receptor (Homo sapiens), P43220; note: % of control where 0% means no effect
Target sequence (P43220 whole entry, looked up): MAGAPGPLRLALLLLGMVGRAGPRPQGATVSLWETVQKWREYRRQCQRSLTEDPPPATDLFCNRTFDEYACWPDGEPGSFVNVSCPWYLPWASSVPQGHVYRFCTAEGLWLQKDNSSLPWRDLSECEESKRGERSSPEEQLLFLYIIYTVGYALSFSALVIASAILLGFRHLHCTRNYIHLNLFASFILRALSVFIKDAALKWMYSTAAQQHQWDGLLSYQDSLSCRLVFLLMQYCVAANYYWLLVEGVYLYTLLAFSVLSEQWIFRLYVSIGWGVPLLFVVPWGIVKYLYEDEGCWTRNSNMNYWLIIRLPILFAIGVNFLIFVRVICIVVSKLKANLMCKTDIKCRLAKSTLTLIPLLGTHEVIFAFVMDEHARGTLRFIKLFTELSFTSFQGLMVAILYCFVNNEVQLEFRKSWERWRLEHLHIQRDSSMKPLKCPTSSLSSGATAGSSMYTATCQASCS
GLP-1R inv ag – qHTS of GLP-1 Receptor Inverse Agonists (Inhibition Mode); Glucagon-like peptide 1 receptor (Homo sapiens), P43220; 410,000 tested, 1.6% active; HEK293 GLP-1R CRE-luciferase, luminescence, 24 h; GLP-1R form is constitutively active; Potency, µM (series often up to 38.3 µM), without a hit: at the highest dose activity change, negative = inhibition, most hits filed as inhibitors; note: % is set by controls: 0 for no effect and ±100 for the full control effect; nearly all actives have a fitted effect of over 55% in size
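HEK293 cells stably co-expressing constitutively active GLP-1R and a cAMP-responsive luciferase reporter were seeded in DMEM with 10% Nu serum, given compounds after 12 h, and incubated 24 h at 37 deg C. Luminescence was then read.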
HEK293 tox – qHTS of GLP-1 Receptor Inverse Agonists: Cytotox Screen; HEK293 cAMP-luciferase reporter cells, luminescence, 24 h; Potency, µM (doses to about 38.3 µM), for inactives: at the highest dose activity change, negative = inhibition, hits mostly inhibitors; 410,000 tested, 0.13% active;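 note: loss of luciferase light is scored as toxicity; % is set by controls: 0 for no effect and ±100 for the full control effect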
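Seeding density was 200 cells/uL; after overnight-length (12 h) culture, 23 nL compounds went on for 24 h at 37 °C. Readout used a luciferase detection reagent, luminescence taken after 12 min at room temperature.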
An asterisk follows results filed as active; u = inconclusive; x = no result shown; [ ] = dose if it differs, or a comment. Unless noted, calls come from the whole dose curve; as a rule, active = well fitted curve in the direction sought with a large enough effect; inconclusive = small, poorly fitted or top-dose-only effect, or another doubt; inactive = no such curve, though single readings can be large; an effect the other way counts as inactive or inconclusive. Potency is the fitted concentration of half-maximal effect.

SMILES	ClpP mod	GLP1R ag	GLP-1R inv ag	HEK293 tox
COc1cc(OC)c(C2C3=C(CCCC3=O)Nc3nc4ccccc4n32)cc1OC (centres undefined)	25.1µM*	-3.4%	-8.2%	-0.5%
CCOC(=O)C1CCN(C(=O)COC(=O)c2oc3ccc(OC)cc3c2C)CC1	4.1%	-8.3%	8.7%	2.1%
COc1ccccc1CNC(=O)c1cnc2ccccn2c1=O	3.7%	12.0%	20.8%	-3.3%
CCCCSCCCNC(=S)Nc1ccccc1C	x	14.3%	u	u
O=C1CCCC2=C1C1(CCCC1)N=C(Nc1nc3ccccc3s1)N2	28.2µM*	-8.0%	0.0%	-7.5%
O=C1N(Cc2cccc(Cl)c2)C[C@@H]2C[C@@H](c3cccc4ncccc34)N3CCC[C@@]123	x	7.5%	10µM*	-3.3%
O=C(Nc1ncccc1O)c1ccc2c(c1)OCCO2	-0.4%	-10.8%	6.1%	-12.8%
CCC(=O)Oc1c(Sc2ccc(Cl)cc2)c(C)nn1C(C)(C)C	1.4%	x	u	-11.5%
Cc1nc2c(sc3nc(N4CCOCC4)c4c(c32)CC(C)(C)OC4)c(-c2ccc(Cl)cc2)c1C(=O)O	-7.5%	10.5%	4.47µM*	80.1%
Cc1ccc(-n2[nH]c(=O)c3cccnc32)cc1	-0.5%	-2.4%	-3.7%	4.4%
CCOc1ccc2oc(C(=O)N3CCN(Cc4ccccc4)CC3)c(C)c2c1	x	27.7%	u	-4.1%
O=C(NCc1ccccc1)C(CCc1ccccc1)n1c(=O)c(-c2ccccc2)nc2ccccc21 (centres undefined)	u	x	u	-8.4%
O=[N+]([O-])c1ccc(Nc2nc(NCCN3CCOCC3)nc(Nc3ccc(Cl)cc3)n2)cc1	-1.4%	x	x	x
CC(C)Oc1ccc(CNC(=O)CCCN2C(=O)c3cccnc3Oc3ccc(Cl)cc32)cc1	-0.3%	x	-14.5%	-5.8%
O=C(NCc1cccc(C(F)(F)F)c1)c1cc(Cl)ccc1Cl	-1.4%	-3.0%	u	21.7%
O=C(NCC(c1ccc2c(c1)OCO2)N1CCN(c2ccccc2)CC1)C(=O)Nc1ccc(F)cc1 (centres undefined)	1.8%	x	3.0%	0.1%
CCOC(=O)C1(CCOc2ccccc2)CCN(Cc2cccc(-n3cccn3)c2)CC1	1.9%	-4.5%	5.01µM*	-11.5%
COc1cc(CCc2ccccc2)c(C(=O)O)c(O)c1CC=C(C)C	u	-0.8%	10µM*	-10.9%
Cc1cc(=O)oc2cc(OC(C)C(=O)Nc3ccc(N4CCCCC4)cc3)ccc12 (centres undefined)	-1.5%	2.4%	10.8%	3.1%
Cc1cc(C)c(S(=O)(=O)N2CCN(C(=O)C3COc4ccccc4O3)CC2)c(C)c1 (centres undefined)	-1.3%	8.2%	10µM*	-2.2%
Cc1ccc(NC(=O)CCCSc2nc3ccccc3[nH]2)cc1	x	17.7%	u	0.7%
COc1ccc(NC(=O)CSc2nc(-c3ccco3)cc(C(F)(F)F)n2)c(OC)c1	-2.3%	2.4%	4.6%	3.2%
CCOC(=O)C1CCN(Cc2cn3c(-c4ccc(OC)cc4)nnc3s2)CC1	-3.8%	2.8%	1.0%	-9.6%
C#CCN(C[C@@H]1[C@@H](OC(=O)NC2CCCC2)[C@@H](OC(=O)NC2CCCC2)CN(C(=O)OC(C)C)N1C(=O)OC(C)C)S(=O)(=O)c1ccc(C)cc1	-1.8%	-3.2%	u	2.8%
Cc1ccc(NC(=O)C2CCCN(c3nnc(C)c4c(C)n(-c5ccccc5)nc34)C2)cc1Cl (centres undefined)	-11.0%	x	17.8%	-17.6%
SMILES	ClpP mod	GLP1R ag	GLP-1R inv ag	HEK293 tox
CCCCNc1c(-c2ccc(SC3CCCCC3)cc2)nc2cnccn12	28.2µM*	11.0%	u	125.1%
Cc1ccc2nc(-c3ccc(NC(=O)COc4ccccc4)cc3)sc2c1	4.8%	x	-17.4%	-1.4%
CCS(=O)(=O)c1ccc2oc(Nc3ccc(C(C)C)cc3)nc2c1	31.6µM*	-4.5%	u	-24.1%
N/C(=N\OC(=O)Cc1cccc2ccccc12)c1ccccn1	0.3%	23.8%	u	u
CC(C)CC(=O)NC(=S)Nc1ccc(N2CCN(C(=O)c3cccs3)CC2)cc1	-2.7%	11.0%	10µM*	-0.1%
CCOc1ccc(Nc2nc(N)c3ccccc3n2)cc1	x	-4.7%	2.24µM*	-31.7%
CN(C)CCN1C(=O)C2C(C(=O)Nc3cc(Cl)cc(Cl)c3)C3C=CC2(O3)C1C(=O)NC1CCCCC1 (centres undefined)	0.2%	0.1%	10µM*	-2.4%
Cc1ccc(NC(=O)Cn2cc(C(=O)c3ccco3)c3ccccc32)cc1	-4.7%	x	-18.5%	-2.3%
O=C(Nc1ccc(-c2nc3ccccc3[nH]2)cc1)c1ccc(N2C(=O)CCC2=O)cc1	22.4µM*	5.2%	0.7%	72.5%
COc1ccc(OC)c(CCNC(=O)c2cc3cccc4c3n2CCS4)c1	31.6µM*	x	u	-7.0%
Clc1ccc2c(ccc[n+]2CCC2CCCCC2)c1	-19.1%	x	x	x
CC(C)(C)N(C=C(Cl)Cl)C(=O)NC1CCCCC1	66.6%	-2.7%	9.3%	-5.6%
Cc1ccc(C(=O)Nc2ccc(C)c(S(=O)(=O)Nc3ccccc3Cl)c2)s1	-10.2%	-17.6%	u	2.1%[1.53 µM]
CCN1CCN(CC(=O)Nc2c(OC)cccc2OC)CC1	22.4µM*	-1.6%	-1.0%	14.3%
Cc1ccc(C(=O)N(CCN2CCCCC2)CC2CCCN(C3CCCC3)C2)s1 (centres undefined)	-12.1%	45.5%	8.91µM*	u
CCOC(=O)C1(CCOc2ccccc2)CCN(Cc2cccc(OCCO)c2)CC1	-3.8%	0.1%	u	3.4%
Cc1ccc(C(=O)NNC(=O)Cn2ccc(C(F)(F)F)n2)o1	25.1µM*	-13.3%	0.4%	8.8%
CCOc1ccccc1NC(=O)CSc1nc2c(sc3ccccc32)c(=O)n1CCCC(=O)NC1CCCC1	-23.4%	x	-29.3%	-7.2%
CCOc1cc2c(C#N)c(N3CCCCC3)nc(N)c2c(N)n1	25.1µM*	-1.2%	17.0%	-6.6%
Cc1ccc2[nH]c3c(c2c1)CN(C(=O)CN1CCN(Cc2ccc4c(c2)OCO4)CC1)CC3	-0.4%	-2.7%	3.55µM*	-17.6%
CCOC(=O)c1c(CN2CCN(C)CC2)n(-c2ccccc2)c2cc(Br)c(O)cc12	1.8%	3.7%	u	12.9%
CCOc1ccc(S(=O)(=O)NCc2cccnc2)c2ccccc12	x	19.5%	-5.9%	0.8%
CCOC(=O)c1cc(-c2ccc(Cl)cc2)nc2c1c(C)nn2CCC#N	35.5µM*	1.5%	u	0.6%
COc1ccc2oc(C(=O)OCC(=O)Nc3cc(S(=O)(=O)N4CCOCC4)ccc3OC)c(C)c2c1	10µM*	-0.7%	-1.6%	-6.9%
O=C(Nc1cccnc1Cl)c1cnn2c1NC(=C1CC1)C=C2C(F)F	175.7%	x	x	x
COc1ccc(-c2nnc(-c3ccc(F)cc3)o2)cc1	-0.6%	0.8%	50.0%	9.6%
CCCOC(=O)c1ccc(Oc2cn[nH]c2-c2ccc(OCC)cc2O)cc1	0.4%	-25.6%	10µM*	u
CCC(C(=O)Nc1ccccc1OC)n1c(C(=O)OC)cc2sc(Cl)cc21 (centres undefined)	-3.9%	x	u	23.6%

Screening results (PubChem BioAssay)
